Among the test systems are RPMI-8226 leukemia; OVCAR-8 ovarian; OVCAR-5 ovarian; OVCAR-4 ovarian; SK-OV-3 ovarian; IGROV1 ovarian; OVCAR-3 ovarian; HS 578T breast; NCI/ADR-RES ovarian; T-47D breast; BT-549 breast; MDA-MB-435 melanoma; SW-620 colon; HCT-116 colon; KM12 colon; MCF7 breast; HCC-2998 colon.
Common to all, as to experiment: NCI-60 one-dose screen, 48 h (100 = growth as untreated, 0 = no growth, -100 = all killed)
Holding throughout (details): 10 µM unless noted

The panel holds about 83,000 compounds, 20% with a hit somewhere; the sample as a whole holds those more often.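 Percent growth is the endpoint: 0 to 100 indicates growth inhibition (40 means 60% inhibition), 0 means no net growth, and negative values indicate cell death.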 Values without a mark were called inactive. Activity calls are given as the source filed them. The calls were made as follows: active = growth percent below 10; inactive = the rest.

For `C[C@@H]1CC[C@H]2[C@@H](C)C(O)O[C@@H]3O[C@]4(C)CC[C@@H]1[C@]32OO4` (stereo partly specified), the growth in the test on RPMI-8226 leukemia is 3.35% (active); with OVCAR-8 ovarian, 19.2%; in the test with OVCAR-5 ovarian, 26.5%; in the test with OVCAR-4 ovarian, 40.2%; with SK-OV-3 ovarian it was 95.4%; in the test with IGROV1 ovarian, 38.9%. Besides, the growth was 30.1% in the test on OVCAR-3 ovarian; 46.4% in the test on HS 578T breast; 9.21% (active) with NCI/ADR-RES ovarian; 36.3% with T-47D breast; 32.3% with BT-549 breast; 2.52% (active) in the test with MDA-MB-435 melanoma. Besides, the growth was 17.5% with SW-620 colon, 8.03% (active) in the test on HCT-116 colon and 18.3% in the test with KM12 colon.

As for `C[n+]1c2ccccc2c(NC2CCNCC2)c2[nH]c3ccccc3c21`, the growth in the test on RPMI-8226 leukemia is -40.8% (active); in the test with OVCAR-8 ovarian, 15.2%; with OVCAR-5 ovarian it was 36.3%; in the test with OVCAR-4 ovarian, 4.1% (active); in the test with SK-OV-3 ovarian it was -0.545% (active); in the test with IGROV1 ovarian it was -20.9% (active). The growth with OVCAR-3 ovarian was -1.97% (active); in the test with HS 578T breast, -38% (active); in the test on NCI/ADR-RES ovarian it was 96.5%; in the test with T-47D breast it was -9.19% (active); in the test with MDA-MB-435 melanoma it was 30.9%; in the test with SW-620 colon, 16.1%. The growth is 1.07% (active) with MCF7 breast, 4.09% (active) in the test on HCT-116 colon, -7.7% (active) in the test with HCC-2998 colon and -11.4% (active) in the test on KM12 colon.

Take `CCCCC1Nc2nc(SC)n(C)c(=O)c2CN(Cc2ccccc2)C1=O` (stereo unspecified): the growth in the test on RPMI-8226 leukemia was 67.5%; with OVCAR-8 ovarian, 99.9%; in the test on OVCAR-5 ovarian, 100%; with OVCAR-4 ovarian it was 103%; in the test with SK-OV-3 ovarian, 93.8%; in the test on IGROV1 ovarian, 106%. In addition, the growth was 113% with OVCAR-3 ovarian; 165% with HS 578T breast; 89.7% with NCI/ADR-RES ovarian; 93.2% with T-47D breast; 99.4% in the test with MDA-MB-435 melanoma; 107% in the test with SW-620 colon. In addition, the growth is 100% with MCF7 breast, 97.3% with HCT-116 colon, 94.3% in the test on HCC-2998 colon and 105% in the test with KM12 colon.

On to `O=C1CC(C(F)(F)F)=NN1C(=O)c1nn(-c2ccc(Cl)cc2)cc1O`, for which the growth in the test with RPMI-8226 leukemia is 71.6%; in the test on OVCAR-8 ovarian, 71.9%; in the test with OVCAR-5 ovarian, 87.6%; with OVCAR-4 ovarian it was 79%; with SK-OV-3 ovarian, 75.4%; with IGROV1 ovarian, 88.7%. Moreover, the growth in the test on OVCAR-3 ovarian is 65.7%; with HS 578T breast, 106%; with NCI/ADR-RES ovarian, 72.4%; in the test on T-47D breast it was 84.8%; with MDA-MB-435 melanoma, 95.3%; in the test with SW-620 colon, 97.1%. The values for the growth in the test on MCF7 breast, in the test on HCC-2998 colon and in the test with KM12 colon were 102%, 89.7% and 79.9%, respectively.

Turning to `Cc1ccsc1/C=C/C1=NCCCN1C`, the growth was 100% in the test on RPMI-8226 leukemia; 108% in the test with OVCAR-8 ovarian; 111% in the test with OVCAR-5 ovarian; 102% with OVCAR-4 ovarian; 103% in the test on SK-OV-3 ovarian; 101% with IGROV1 ovarian. Moreover, the growth in the test on OVCAR-3 ovarian was 108%; in the test on HS 578T breast it was 115%; in the test with NCI/ADR-RES ovarian, 107%; with T-47D breast, 93.9%; with BT-549 breast it was 102%; in the test on MDA-MB-435 melanoma it was 103%. Moreover, the growth is 105% in the test with SW-620 colon, 103% in the test on HCT-116 colon, 102% in the test on HCC-2998 colon and 114% in the test on KM12 colon.

Take `CCOC(=O)C(C(C)=O)c1nc2sc3cc(Cl)ccc3n2c(=N)c1C#N` (stereo unspecified): the growth was 97.9% with RPMI-8226 leukemia; 80.9% in the test with OVCAR-8 ovarian; 114% in the test on OVCAR-5 ovarian; 77.9% with OVCAR-4 ovarian; 84.6% in the test with SK-OV-3 ovarian; 84.3% with IGROV1 ovarian. Further, the growth in the test on OVCAR-3 ovarian is 107%; with HS 578T breast, 28.8%; in the test with NCI/ADR-RES ovarian it was 87.2%; with T-47D breast, 77.9%; with MDA-MB-435 melanoma, 104%; in the test with SW-620 colon, 98.4%. Moreover, the growth is 58.8% with MCF7 breast, 103% in the test on HCT-116 colon, 131% in the test on HCC-2998 colon and 44.1% with KM12 colon.

Turning to `CCCCc1nc(Cl)c(CO)n1Cc1ccc(-c2ccccc2-c2nn[nH]n2)cc1`, the growth in the test on RPMI-8226 leukemia was 115%; with OVCAR-8 ovarian, 103%; in the test with OVCAR-5 ovarian, 101%; with OVCAR-4 ovarian it was 109%; in the test on SK-OV-3 ovarian it was 106%; with IGROV1 ovarian, 104%. The growth in the test with OVCAR-3 ovarian is 111%; in the test with HS 578T breast, 110%; in the test with NCI/ADR-RES ovarian, 105%; with T-47D breast, 110%; with BT-549 breast it was 106%; with MDA-MB-435 melanoma, 96.5%. Moreover, the growth with SW-620 colon is 103%; with HCT-116 colon, 102%; in the test on HCC-2998 colon it was 104%; in the test on KM12 colon it was 103%.

Consider `CC1=CSC2=NCCN12`, for which the growth in the test on RPMI-8226 leukemia is 106%; in the test on OVCAR-8 ovarian it was 112%; in the test on OVCAR-5 ovarian it was 107%; in the test with OVCAR-4 ovarian it was 103%; in the test with SK-OV-3 ovarian it was 110%; in the test on IGROV1 ovarian it was 108%. In addition, the growth in the test on OVCAR-3 ovarian was 113%; in the test with HS 578T breast it was 110%; in the test on NCI/ADR-RES ovarian it was 100%; in the test with T-47D breast it was 109%; with MDA-MB-435 melanoma, 111%; with SW-620 colon, 102%. Also, the growth in the test with MCF7 breast was 96.6%; in the test on HCT-116 colon, 111%; with HCC-2998 colon, 108%; in the test on KM12 colon, 109%.

As for `C=C(C)[C@@H]1C/C=C(/C=O)CC[C@@H]2O[C@@]2(C)CC/C=C(\C)CC1`, the growth is -7.67% (active) in the test on RPMI-8226 leukemia; 105% with OVCAR-8 ovarian; 97.2% in the test with OVCAR-5 ovarian; 122% with OVCAR-4 ovarian; 106% in the test with SK-OV-3 ovarian; 986% in the test with IGROV1 ovarian. The growth with OVCAR-3 ovarian is 110%; in the test with HS 578T breast, 126%; in the test on NCI/ADR-RES ovarian, 115%; in the test on T-47D breast, 101%; in the test on MDA-MB-435 melanoma, 107%; in the test with SW-620 colon it was 115%. Further, the growth with MCF7 breast was 106%; in the test with HCT-116 colon, 105%; with KM12 colon, 122%.
